A selection: hits, their analogues and other compounds. The true share with any hit is near 10%.
HP1b chromo inh – HTS for Inhibitors of HP1-beta Chromodomain Interactions with Methylated Histone Tails; Chromobox protein homolog 1 (Homo sapiens), P83916; AlphaScreen HP1-beta / biotin-H3K9me3 peptide binding; Potency, µM (top dose mostly 114 µM), for the others: top-dose activity change, negative = inhibition, most hits filed as inhibitors; 390,000 compounds, 0.56% hits; AID 540317, 2011; note: nearly all actives have a fitted effect of over 70% in size
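Compound inhibition of the preformed complex between 50 nM HP1-beta and 50 nM biotinylated H3K9me3 peptide was read by AlphaScreen. Buffer was PBS pH 7.4 with 0.01% Tween-20. Incubations ran 30 min at room temperature, with 10 ug/mL donor/acceptor beads.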
G9a block – qHTS Assay for Inhibitors of Histone Lysine Methyltransferase G9a. Histone-lysine N-methyltransferase EHMT2 (Homo sapiens), Q96KQ7. G9a H3K9 monomethylation, AlphaScreen, 2 h. Potency, µM (series often up to 102 µM), for the others: at the highest dose activity, negative = inhibition, usual class: inhibitors. 350,000 compounds, 8.8% hits; note: % is set by controls: 0 for no effect and ±100 for the full control effect; nearly all actives have a fitted effect of over 75% in size
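Readings reflect AlphaScreen signal from monomethyl-H3K9 antibody detection. HMT at 20 nM; substrate b-H3K9 500 nM; cofactor SAM 20 uM; 2 h RT reaction; compounds tested as titrations in qHTS with 15 min preincubation.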
BAZ2B inh – qHTS Assay for Inhibitors of BAZ2B. AlphaScreen BAZ2B-H3K14Ac peptide displacement. Potency, µM (series often up to 114 µM), without a hit: at the top dose activity change, negative = inhibition, most hits filed as inhibitors. 360,000 compounds, 4.4% hits; note: % is set by controls: 0 for no effect and ±100 for the full control effect; nearly all actives have a fitted effect of over 60% in size
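Complex of BAZ2B and biotin-H3K14Ac (50 nM apiece) forms over 30 min at RT, then faces library compounds up to 110 uM for another 30 min; AlphaScreen beads added, 20 min dark incubation, luminescence read.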
JMJD2A Tudor – qHTS Assay for Inhibitors of JMJD2A-Tudor Domain | AlphaScreen JMJD2A-Tudor / H3K4me3 peptide binding | 390,000 compounds, 4.4% hits | Lysine-specific demethylase 4A (Homo sapiens), O75164 | Potency, µM (top dose mostly 114 µM), for the others: at the top dose activity change, negative = inhibition, actives largely listed as inhibitors; note: % is set by controls: 0 for no effect and ±100 for the full control effect; nearly all actives have a fitted effect of over 50% in size
GLS inh – qHTS for Inhibitors of Glutaminase (GLS); 410,000 compounds, 0.21% hits; Potency, µM (highest dose often 45.5 µM), without a hit: at the top dose activity change, negative = inhibition, actives largely listed as inhibitors; GLS enzymatic activity, qHTS titration; AID 624170, 2012; note: % is set by controls: 0 for no effect and ±100 for the full control effect
Target sequence (O94925 whole entry, looked up): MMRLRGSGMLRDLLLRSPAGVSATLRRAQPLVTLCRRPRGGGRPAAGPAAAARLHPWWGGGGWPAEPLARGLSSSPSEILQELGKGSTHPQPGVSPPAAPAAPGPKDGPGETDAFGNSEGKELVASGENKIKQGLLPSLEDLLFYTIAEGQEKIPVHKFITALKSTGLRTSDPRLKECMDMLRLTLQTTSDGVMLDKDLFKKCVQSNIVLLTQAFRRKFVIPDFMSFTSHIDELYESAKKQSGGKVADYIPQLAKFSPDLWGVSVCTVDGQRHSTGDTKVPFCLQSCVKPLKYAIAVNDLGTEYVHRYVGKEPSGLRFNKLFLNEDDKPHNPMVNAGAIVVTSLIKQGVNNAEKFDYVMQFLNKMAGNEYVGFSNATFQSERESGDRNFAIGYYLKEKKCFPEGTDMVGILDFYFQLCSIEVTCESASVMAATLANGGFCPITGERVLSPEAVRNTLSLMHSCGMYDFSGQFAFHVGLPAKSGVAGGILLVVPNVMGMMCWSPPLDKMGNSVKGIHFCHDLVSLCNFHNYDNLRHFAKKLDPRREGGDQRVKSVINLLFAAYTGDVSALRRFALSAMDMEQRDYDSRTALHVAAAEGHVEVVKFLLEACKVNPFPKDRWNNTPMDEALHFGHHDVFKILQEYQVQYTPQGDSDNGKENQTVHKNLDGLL
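Read-out is an Amplex red fluorescence increase coupled through glutamate oxidase and HRP, measured before and after 30 min room-temperature incubation. hKGA is in 45 mM KH2PO4 (pH 8.2) with 0.02% Tween-20; glutamine added as 1mM solution.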
Numbers without * were called inactive; [ ] = remark or other dose. Calls come from the whole dose curve; as a rule, active = well fitted curve in the direction sought with a large enough effect; inconclusive = small, poorly fitted or top-dose-only effect, or another doubt; inactive = no such curve, though single readings can be large; an effect the other way counts as inactive or inconclusive. Potency is the fitted concentration of half-maximal effect.

`CCCCN(CC)CCOc1cccc2ccccc12` gave G9a block 39%[59 µM].
Screening OC1CC(c2ccco2)NC2(CCCCC2)C1 (centres undefined) returned HP1b chromo inh -55%, G9a block 8.9µM*, BAZ2B inh inconclusive, JMJD2A Tudor 7.9µM* and GLS inh -1%.
`Cc1cccc([C@@H]2[C@@H]3C(=O)N(Cc4ccccc4)C(=O)[C@@H]3[C@]3(CC(C)C)C(=O)N(c4cccc(Cl)c4)C(=O)N23)c1` gave HP1b chromo inh 30%, G9a block 7%, BAZ2B inh -1%, JMJD2A Tudor -17% and GLS inh -5%.
`COc1ccc(S(=O)(=O)N2CCN(C(=O)/C=C/c3ccco3)CC2)cc1` gave HP1b chromo inh 1%, G9a block 25µM*, BAZ2B inh -28%, JMJD2A Tudor -35% and GLS inh -11%.
`CCOc1ccc(NC(=O)CN2CCN(C(=O)c3ccco3)CC2)cc1S(=O)(=O)N1CCCC1` gave HP1b chromo inh 20%, G9a block 9%[12.7 µM], BAZ2B inh -4%, JMJD2A Tudor -10% and GLS inh 2%.
For COC(=O)C1=NN(C(=O)c2cccc(Br)c2)C(O)(c2ccc(Cl)cc2)C1 (centres undefined) the results were HP1b chromo inh 18%, G9a block 27%[59 µM], BAZ2B inh -33%, JMJD2A Tudor -33% and GLS inh 17%.
Screening CCN(CC)CCNCc1ccc(-c2ccc(Cl)cc2)o1 returned HP1b chromo inh -7%, G9a block 50µM*, BAZ2B inh inconclusive, JMJD2A Tudor inconclusive and GLS inh 68%.
For CCCC(C)C(=O)Nc1nc(C)c(-c2csc(Nc3cc(OC)ccc3OC)n2)s1 (centres undefined) the results were HP1b chromo inh -6%, G9a block 14µM*, BAZ2B inh inconclusive, JMJD2A Tudor inconclusive and GLS inh 2%.
`Cc1ccccc1Nc1c(-c2ccccn2)nc2ccccn12` gave HP1b chromo inh -5%, G9a block 40µM*, BAZ2B inh 10µM*, JMJD2A Tudor 50µM* and GLS inh 6%.
`O=C(CNC(=O)c1ccc2c(c1)OCCO2)N/N=C/c1ccco1` gave HP1b chromo inh 14%, BAZ2B inh 0%, JMJD2A Tudor -30% and GLS inh -8%.
Screening O=C(O)c1cccc(N/N=C(\N=Nc2ccccc2)c2ccccc2)c1 returned HP1b chromo inh 35µM*, G9a block inconclusive, BAZ2B inh 14µM*, JMJD2A Tudor 40µM* and GLS inh 25%.
Screening C/C(CC(=O)NC1CCCCC1)=N\NC(=O)c1ccccc1C returned HP1b chromo inh 30%, G9a block 40µM*, BAZ2B inh -13%, JMJD2A Tudor 7% and GLS inh -6%.
Screening CCC(C)Nc1ccc(NC(C)CC)cc1 (centres undefined) returned HP1b chromo inh inconclusive, G9a block 2%[0.501 µM], BAZ2B inh 35µM*, JMJD2A Tudor 40µM* and GLS inh 0%.
For Cc1ccc(-c2nc(CS(=O)CC(=O)NCc3ccccc3)c(C)o2)cc1 (centres undefined) the results were HP1b chromo inh 31%, G9a block 50µM*, BAZ2B inh -21%, JMJD2A Tudor -17% and GLS inh 3%.
For COC(=O)c1cn(-c2ccccc2)c(=O)c2ccccc12 the results were HP1b chromo inh 37%, G9a block 1%, BAZ2B inh -14%, JMJD2A Tudor 4% and GLS inh 2%.
Screening O=C1c2oc3ccc(Cl)cc3c(=O)c2C(c2cccc(Br)c2)N1CCO (centres undefined) returned HP1b chromo inh 33%, G9a block 50µM*, BAZ2B inh -34%, JMJD2A Tudor -10% and GLS inh 6%.
`COc1cccc(-c2noc(C3CCCN(S(=O)(=O)c4cccc(Cl)c4C)C3)n2)c1` (centres undefined) gave HP1b chromo inh 52%, G9a block inconclusive, BAZ2B inh -2%, JMJD2A Tudor 7% and GLS inh 2%.

Screening results as filed in PubChem.
